# Test results as given in the supplement of paper PMC8728848.
# About 410 targets per protein were measured; listed, in parts, are those with the strongest signals and a random draw of the rest.
# B1: Protein L(B1-B4) (Finegoldia magna), Q51912 (protein)
# chain: KEETPETPETDSEEEVTIKANLIFANGSTQTAEFKGTFEKATSEAYAYADTLKKDNGEYTVDVADKGYTLNIKFAGKEKTPEEPKEEVTIKANLIYADGKTQTAEFKGTFEEATAEAYRYADALKKDNGEYTVDVADKGYTLNIKFAGKEKTPEEPKEEVTIKANLIYADGKTQTAEFKGTFEEATAEAYRYADLLAKENGKYTVDVADKGYTLNIKFAGKEKTPEEPKEEVTIKANLIYADGKTQTAEFKGTFAEATAEAYRYADLLAKENGKYTADLEDGGYTINIRFAG
# Experiments:
# Assay in all cases: glycan array binding signal (z-score within array); higher = stronger binding
# Settings in all cases: glycan notation: IUPAC condensed, linker removed
# [1] = target: Fuc(a1-2)Gal(b1-3)GlcNAc(b1-3)[Fuc(a1-2)Gal(b1-3)GlcNAc(b1-6)]GalNAc
# Procedure, shortened: (§1)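 Glycan array data came from 3228 arrays in the Consortium for Functional Glycomics database, and only arrays with an available protein sequence were kept. Glycan names were put into IUPAC-condensed notation, and columns mapping to the same glycan were averaged. The binding signal is a within-array Z-score, averaged across arrays of one protein sequence run at different concentrations or buffers and across linkers. A negative Z-score can be read as non-binding.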
# [2] = target: Fuc(a1-2)Gal(b1-3)[Fuc(a1-4)]GlcNAc(b1-3)[Gal(b1-4)GlcNAc(b1-6)]Gal(b1-4)Glc
# Procedure, shortened: as §1
# [3] = target: Fuc(a1-2)Gal(b1-4)Fuc(a1-3)]GlcNAc(b1-2)Man(a1-3)[Fuc(a1-2)Gal(b1-4)[Fuc(a1-3)]GlcNAc(b1-2)Man(a1-6)]Man(b1-4)GlcNAc(b1-4)GlcNAc
# Procedure, shortened: as §1
# [4] = target: Fuc(a1-2)Gal(b1-4)[Fuc(a1-3)]GlcNAc
# Procedure, shortened: as §1
# [5] = target: Fuc(a1-2)Gal(b1-4)[Fuc(a1-3)]GlcNAc(b1-3)Gal(b1-4)[Fuc(a1-3)]GlcNAc(b1-3)Gal(b1-4)[Fuc(a1-3)]GlcNAc
# Procedure, shortened: as §1
# [6] = target: Fuc(a1-2)[Gal(a1-3)]Gal(b1-3)GlcNAc(b1-2)Man(a1-3)[Fuc(a1-2)[Gal(a1-3)]Gal(b1-3)GlcNAc(b1-2)Man(a1-6)]Man(b1-4)GlcNAc(b1-4)[Fuc(a1-6)]GlcNAc
# Procedure, shortened: as §1
# [7] = target: Fuc(a1-2)[Gal(a1-3)]Gal(b1-4)Glc
# Procedure, shortened: as §1
# [8] = target: Fuc(a1-2)[Gal(a1-3)]Gal(b1-4)GlcNAc(b1-3)GalNAc
# Procedure, shortened: as §1
# [9] = target: Fuc(a1-2)[Gal(a1-3)]Gal(b1-4)GlcNAc(b1-6)GalNAc
# Procedure, shortened: as §1
# [10] = target: Fuc(a1-2)[GalNAc(a1-3)]Gal(b1-4)GlcNAc(b1-2)Man(a1-3)[Fuc(a1-2)[GalNAc(a1-3)]Gal(b1-4)GlcNAc(b1-2)Man(a1-6)]Man(b1-4)GlcNAc(b1-4)[Fuc(a1-6)]GlcNAc
# Procedure, shortened: as §1
# [11] = target: Gal(b1-3)GlcNAc(b1-2)[Gal(b1-3)GlcNAc(b1-6)]Man(a1-6)[Gal(b1-3)GlcNAc(b1-2)Man(a1-3)]Man(b1-4)GlcNAc(b1-4)GlcNAc
# Procedure, shortened: as §1
# [12] = target: Gal(b1-3)GlcNAc(b1-3)Gal(b1-4)GlcNAc(b1-6)[Gal(b1-3)GlcNAc(b1-3)]Gal(b1-4)Glc
# Procedure, shortened: as §1
# [13] = target: Gal(b1-3)[Fuc(a1-4)]GlcNAc(b1-2)Man
# Procedure, shortened: as §1
# [14] = target: Gal(b1-4)GlcNAc(b1-2)[Gal(b1-4)GlcNAc(b1-6)]Man(a1-6)[Gal(b1-4)GlcNAc(b1-2)Man(a1-3)]Man(b1-4)GlcNAc(b1-4)[Fuc(a1-6)]GlcNAc
# Procedure, shortened: as §1
# [15] = target: Gal(b1-4)GlcNAc(b1-3)Gal(b1-4)GlcNAc(b1-2)Man(a1-3)[Gal(b1-4)GlcNAc(b1-3)Gal(b1-4)GlcNAc(b1-2)Man(a1-6)]Man(b1-4)GlcNAc(b1-4)[Fuc(a1-6)]GlcNAc
# Procedure, shortened: as §1
# [16] = target: Gal(b1-4)GlcNAc(b1-3)Gal(b1-4)GlcNAc(b1-3)Gal(b1-4)GlcNAc(b1-3)Gal(b1-4)GlcNAc(b1-2)Man(a1-3)[Gal(b1-4)GlcNAc(b1-3)Gal(b1-4)GlcNAc(b1-3)Gal(b1-4)GlcNAc(b1-3)Gal(b1-4)GlcNAc(b1-2)Man(a1-6)]Man(b1-4)GlcNAc(b1-4)GlcNAc
# Procedure, shortened: as §1
# [17] = target: Gal(b1-4)GlcNAc(b1-3)Gal(b1-4)GlcNAc(b1-3)Gal(b1-4)GlcNAc(b1-3)Gal(b1-4)GlcNAc(b1-3)Gal(b1-4)GlcNAc(b1-2)Man(a1-3)[Gal(b1-4)GlcNAc(b1-3)Gal(b1-4)GlcNAc(b1-3)Gal(b1-4)GlcNAc(b1-3)Gal(b1-4)GlcNAc(b1-3)Gal(b1-4)GlcNAc(b1-2)Man(a1-6)]Man(b1-4)GlcNAc(b1-4)GlcNAc
# Procedure, shortened: as §1
# [18] = target: Gal(b1-4)GlcNAc(b1-3)Gal(b1-4)GlcNAc(b1-3)[Gal(b1-4)GlcNAc(b1-3)Gal(b1-4)GlcNAc(b1-6)]GalNAc
# Procedure, shortened: as §1
# Gal3S(b1-3)GlcNAc = target: Gal3S(b1-3)GlcNAc
# Procedure, shortened: as §1
# [19] = target: Gal3S(b1-4)[Fuc(a1-3)]Glc6S
# Procedure, shortened: as §1
# [20] = target: GalNAc(b1-4)GlcNAc(b1-2)Man(a1-3)[GalNAc(b1-4)GlcNAc(b1-2)Man(a1-6)]Man(b1-4)GlcNAc(b1-4)GlcNAc
# Procedure, shortened: as §1
# GlcA(b1-3)GlcNAc = target: GlcA(b1-3)GlcNAc
# Procedure, shortened: as §1
# [21] = target: GlcNAc(b1-3)Gal(b1-4)GlcNAc(b1-3)Gal(b1-4)GlcNAc(b1-2)Man(a1-3)[GlcNAc(b1-3)Gal(b1-4)GlcNAc(b1-3)Gal(b1-4)GlcNAc(b1-2)Man(a1-6)]Man(b1-4)GlcNAc(b1-4)[Fuc(a1-6)]GlcNAc
# Procedure, shortened: as §1
# [22] = target: GlcNAc(b1-3)Gal(b1-4)GlcNAc(b1-3)Gal(b1-4)GlcNAc(b1-3)Gal(b1-4)GlcNAc(b1-2)Man(a1-3)[GlcNAc(b1-3)Gal(b1-4)GlcNAc(b1-3)Gal(b1-4)GlcNAc(b1-3)Gal(b1-4)GlcNAc(b1-2)Man(a1-6)]Man(b1-4)GlcNAc(b1-4)GlcNAc
# Procedure, shortened: as §1
# [23] = target: GlcNAc6S(b1-3)Gal(b1-4)GlcNAc
# Procedure, shortened: as §1
# [24] = target: Man(a1-3)[Man(a1-6)]Man(a1-6)[Man(a1-2)Man(a1-3)]Man(b1-4)GlcNAc(b1-4)GlcNAc
# Procedure, shortened: as §1
# Man(a1-6)Man = target: Man(a1-6)Man
# Procedure, shortened: as §1
# [25] = target: Neu5Ac(a2-3)Gal(b1-4)GlcNAc(b1-2)Man(a1-3)[Neu5Ac(a2-6)Gal(b1-4)GlcNAc(b1-2)Man(a1-6)]Man(b1-4)GlcNAc(b1-4)GlcNAc
# Procedure, shortened: as §1
# [26] = target: Neu5Ac(a2-3)Gal(b1-4)GlcNAc(b1-2)[Neu5Ac(a2-3)Gal(b1-4)GlcNAc(b1-4)]Man(a1-3)[GlcNAc(b1-4)][Neu5Ac(a2-3)Gal(b1-4)GlcNAc(b1-2)[Neu5Ac(a2-3)Gal(b1-4)GlcNAc(b1-6)]Man(a1-6)]Man(b1-4)GlcNAc(b1-4)GlcNAc
# Procedure, shortened: as §1
# [27] = target: Neu5Ac(a2-3)Gal(b1-4)GlcNAc(b1-3)Gal(b1-4)GlcNAc(b1-3)Gal(b1-4)GlcNAc
# Procedure, shortened: as §1
binder,measurement,setting,value
B1,glycan array binding signal (z-score),[1],2.77
same,glycan array binding signal (z-score),[2],-0.528
same,glycan array binding signal (z-score),[3],1.7
same,glycan array binding signal (z-score),[4],-0.142
same,glycan array binding signal (z-score),[5],0.159
same,glycan array binding signal (z-score),[6],3.09
same,glycan array binding signal (z-score),[7],0.047
same,glycan array binding signal (z-score),[8],3.09
same,glycan array binding signal (z-score),[9],-0.474
same,glycan array binding signal (z-score),[10],2.95
same,glycan array binding signal (z-score),[11],0.177
same,glycan array binding signal (z-score),[12],-0.192
same,glycan array binding signal (z-score),[13],1.5
same,glycan array binding signal (z-score),[14],2.92
same,glycan array binding signal (z-score),[15],0.486
same,glycan array binding signal (z-score),[16],2.06
same,glycan array binding signal (z-score),[17],0.528
same,glycan array binding signal (z-score),[18],4.22
same,glycan array binding signal (z-score),Gal3S(b1-3)GlcNAc,-0.911
same,glycan array binding signal (z-score),[19],2.28
same,glycan array binding signal (z-score),[20],1.49
same,glycan array binding signal (z-score),GlcA(b1-3)GlcNAc,-0.785
same,glycan array binding signal (z-score),[21],3.07
same,glycan array binding signal (z-score),[22],1.06
same,glycan array binding signal (z-score),[23],-0.336
same,glycan array binding signal (z-score),[24],2.94
same,glycan array binding signal (z-score),Man(a1-6)Man,-0.159
same,glycan array binding signal (z-score),[25],-1.02
same,glycan array binding signal (z-score),[26],-0.913
same,glycan array binding signal (z-score),[27],-1.05
